According to PubChem BioAssay (NCATS):
Results filed as inconclusive are left out. Calls of active or inactive are those of the source. The call rests on the fitted dose curve; in most records, active means well fitted curve in the direction sought with a large enough effect; inconclusive means small, poorly fitted or top-dose-only effect, or another doubt; inactive means no such curve, though single readings can be large; an effect the other way counts as inactive or inconclusive.

Experiments:
[1] = qHTS of pediatric cancer cell lines to identify multiple opportunities for drug repurposing: Primary screen for TC32 cells (AID 1347089); further: nearly all actives have a fitted effect of over 60% in size
Summary of the method: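 Luminescent CellTiter-Glo read-out of metabolically active TC32 cells after 48 h compound exposure. Primary: MIPE 11-point, 0.78 nM–46 µM; NPC 8-point, 0.59 nM–46 µM. Confirmatory: 11-point dilutions.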

[2] = qHTS of pediatric cancer cell lines to identify multiple opportunities for drug repurposing: Primary screen for DAOY cells (AID 1347090); further: nearly all actives have a fitted effect of over 55% in size
Summary of the method: (§1)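 Viability measured as metabolically active cells via CellTiter-Glo luminescence following 48 hours of compound exposure, 11-point dilutions in confirmatory testing. 500-1,000 cells/well plated 5 hours before dosing; controls were DMSO and 2.3 µM bortezomib.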

[3] = qHTS of pediatric cancer cell lines to identify multiple opportunities for drug repurposing: Primary screen for SJ-GBM2 cells (AID 1347091)
Summary of the method: as §1

[4] = qHTS of pediatric cancer cell lines to identify multiple opportunities for drug repurposing: Primary screen for A673 cells (AID 1347092); further: nearly all actives have a fitted effect of over 45% in size
Summary of the method: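 A673 cells (500-1,000 cells/well in growth media) were pre-incubated 5 h at 37 degrees C, then exposed to compounds for 48 h. Viability was read as CellTiter-Glo luminescence; concentration-response curves came directly from the primary screen.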

[5] = qHTS of pediatric cancer cell lines to identify multiple opportunities for drug repurposing: Primary screen for SK-N-MC cells (AID 1347093)
Summary of the method: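 Metabolically active cells were quantified by ATP-dependent luminescence (CellTiter-Glo, 15 min at room temperature) following 48 h treatment. Cells had been plated at 500-1,000 per well and settled for 5 h beforehand.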

[6] = qHTS of pediatric cancer cell lines to identify multiple opportunities for drug repurposing: Primary screen for BT-37 cells (AID 1347094)
Summary of the method: (§2)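 Quantitative HTS format: each compound titrated (MIPE 11 points from 0.78 nM, NPC 8 points from 0.59 nM) onto cells plated 5 hours earlier. After 48 h at 37 degrees C, CellTiter-Glo luminescence was recorded.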

[7] = qHTS of pediatric cancer cell lines to identify multiple opportunities for drug repurposing: Primary screen for NB-EBc1 cells (AID 1347095)
Summary of the method: as §2

[8] = qHTS of pediatric cancer cell lines to identify multiple opportunities for drug repurposing: Primary screen for U-2 OS cells (AID 1347096); further: nearly all actives have a fitted effect of over 50% in size
Summary of the method: (§3)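 Viability after 48 h compound treatment at 37C, 500-1,000 cells/well, read as ATP luminescence with CellTiter-Glo. Primary screens used 11-point (MIPE, 0.78 nM-46 µM) or 8-point (NPC, 0.59 nM-46 µM) final concentrations; follow-up screens used 11-point dilutions.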

[9] = qHTS of pediatric cancer cell lines to identify multiple opportunities for drug repurposing: Primary screen for Saos-2 cells (AID 1347097); further: nearly all actives have a fitted effect of over 40% in size
Summary of the method: as §2

[10] = qHTS of pediatric cancer cell lines to identify multiple opportunities for drug repurposing: Primary screen for SK-N-SH cells (AID 1347098); further: nearly all actives have a fitted effect of over 65% in size
Summary of the method: (§4)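 Cells (500-1,000/well) rested 5 h, then received compounds for 48 h; metabolically active cells were measured by CellTiter-Glo luminescence. Final concentrations spanned up to 46 µM (MIPE, 11-point) or 0.59 nM-46 µM (NPC, 8-point) in primary screens, 11-point in follow-ups.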

[11] = qHTS of pediatric cancer cell lines to identify multiple opportunities for drug repurposing: Primary screen for NB1643 cells (AID 1347099); further: nearly all actives have a fitted effect of over 50% in size
Summary of the method: as §2

[12] = qHTS of pediatric cancer cell lines to identify multiple opportunities for drug repurposing: Primary screen for LAN-5 cells (AID 1347100)
Summary of the method: as §3

[13] = qHTS of pediatric cancer cell lines to identify multiple opportunities for drug repurposing: Primary screen for BT-12 cells (AID 1347101); further: nearly all actives have a fitted effect of over 25% in size
Summary of the method: as §4

[14] = qHTS of pediatric cancer cell lines to identify multiple opportunities for drug repurposing: Primary screen for Rh18 cells (AID 1347102); further: nearly all actives have a fitted effect of over 65% in size
Summary of the method: as §3

[15] = qHTS of pediatric cancer cell lines to identify multiple opportunities for drug repurposing: Primary screen for OHS-50 cells (AID 1347103); further: nearly all actives have a fitted effect of over 40% in size
Summary of the method: as §4

[16] = qHTS of pediatric cancer cell lines to identify multiple opportunities for drug repurposing: Primary screen for RD cells (AID 1347104); further: nearly all actives have a fitted effect of over 55% in size
Summary of the method: as §2

Measured: Potency
Potency means the concentration at half of the fitted maximal effect.

COc1ccc(C2C(=O)c3ccccc3C2=O)cc1
inactive: all assays above

CN=C(NC#N)Nc1ccc(C2=NNC(=O)CC2C)cc1 (configuration not stated)
inactive: all assays above

CCN(CC)CCNC(=O)COc1ccc(Cl)cc1
not listed: [11] | [16]
inactive: all other assays above

O=c1[nH]c(=O)n([C@H]2CCCO2)cc1F
not listed: [11]
inactive: all other assays above

NC(CO)(CO)CO
not listed: [11] | [14] | [16]
inactive: all other assays above

Nc1nc2ncc(CNc3ccc(C(=O)N[C@@H](CCC(=O)O)C(=O)O)cc3)nc2c(=O)[nH]1
inactive: all assays above

NC(CS)C(=O)O (configuration not stated)
not listed: [14]
inactive: all other assays above

CC[N+](CC)(CCNC(=O)C(=O)NCC[N+](CC)(CC)Cc1ccccc1Cl)Cc1ccccc1Cl
inactive: all assays above

NCCC(O)(P(=O)(O)O)P(=O)(O)O
not listed: [14]
inactive: all other assays above

C/C=C/c1ccc(OC)cc1
not listed: [14] | [16]
inactive: all other assays above

CCN1CCCC1=O
inactive: all assays above

CC(O)(P(=O)(O)O)P(=O)(O)O
inactive: all assays above

C[C@]12CCC(=O)C=C1CC[C@H]1[C@@H]3CC[C@](O)(C(=O)CO)[C@@]3(C)C[C@H](O)[C@@]12F
inactive: all assays above

CC1(C)O[C@@H]2C[C@H]3[C@@H]4C[C@H](F)C5=CC(=O)CC[C@]5(C)[C@H]4[C@@H](O)C[C@]3(C)[C@]2(C(=O)CO)O1
not listed: [11]
inactive: all other assays above

COC(=O)CCc1ccc(OCC(O)CNC(C)C)cc1 (configuration not stated)
not listed: [14]
inactive: all other assays above

CC(=O)CC(c1ccc([N+](=O)[O-])cc1)c1c(O)c2ccccc2oc1=O (configuration not stated)
inactive: all assays above

Cc1cccn2c(=O)c(-c3nnn[nH]3)cnc12
inactive: all assays above

CCCCCCCCCCCCCCCCCC(=O)OCC(O)CO (configuration not stated)
inactive: all assays above

OC(CCN1CCCCC1)(c1ccccc1)c1ccccc1
not listed: [11] | [15] | [16]
inactive: all other assays above

C[C@@H]1C[C@H]2[C@@H]3CCC4=CC(=O)C=C[C@]4(C)[C@@]3(F)[C@@H](O)C[C@]2(C)[C@H]1C(=O)CO
not listed: [15]
inactive: all other assays above

COCc1c(C(C)C)nc(C(C)C)c(/C=C/[C@@H](O)C[C@@H](O)CC(=O)O)c1-c1ccc(F)cc1
active: [1] 1490 nM | [2] 266 nM | [3] 237 nM | [4] 668 nM | [5] 1190 nM | [6] 2190 nM | [7] 1680 nM | [8] 841 nM | [9] 106 nM | [10] 433 nM | [11] 1500 nM | [12] 3760 nM | [14] 473 nM | [15] 309 nM | [16] 1680 nM

O=c1ccc2ccccc2o1
inactive: all assays above

CCC(C(=O)OCCN(CC)CC)c1ccccc1 (configuration not stated)
active: [5] 23700 nM
not listed: [11]
inactive: all other assays above

CN(C)C(=S)SC(=S)N(C)C
inactive: [3]
active: [1] 3740 nM | [2] 841 nM | [4] 668 nM | [5] 1 nM | [6] 24600 nM | [7] 10600 nM | [8] 1680 nM | [9] 1060 nM | [10] 1940 nM | [12] 1330 nM | [13] 1230 nM | [14] 1880 nM | [15] 8710 nM | [16] 944 nM

COc1cc(OC)cc(OC)c1
not listed: [11]
inactive: all other assays above

Cc1ccc(Nc2c(F)cccc2Cl)c(CC(=O)O)c1
not listed: [11] | [14]
inactive: all other assays above

Nc1ccc(C(=O)O)cc1
not listed: [10]
inactive: all other assays above

CN(C)CCOc1ccccc1Cc1ccccc1
not listed: [10] | [15]
inactive: all other assays above

CCOc1ccc(NC(=O)CC(C)O)cc1 (configuration not stated)
not listed: [9] | [10]
inactive: all other assays above
